Assay outcomes deposited in PubChem by several laboratories.
A selection: hits, their analogues and other compounds. The true share with any hit is near 2.7%.
Neddyl block: inhibitors of human cullin neddylation; AID 651699; 360,000 compounds, 0.58% hits; calls only at 25 µM; TR-FRET cullin neddylation, biochemical; in the data active = inhibition above about 36%
FAS-TE inh: blocks the thioesterase domain of human fatty acid synthase. P49327. recombinant FAS-TE, OMFH fluorogenic substrate, fluorescence endpoint. inhibition, % at 15 µM. 360,000 compounds, 0.67% hits;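 active = compounds whose normalised, plate-corrected inhibition of enzyme fluorescence in the single-dose primary screen is 50% or more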;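 also: 0% = DMSO with enzyme and 100% = substrate without enzyme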
KLK7 zymogen act: activates the human kallikrein-7 zymogen. P49862. purified proKLK7, EDANS-DABCYL substrate fluorescence; 100% is mature enzyme control, 0% vehicle. activation, % at 7 µM. 370,000 compounds, 0.9% hits;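 active = activation above the mean of all tested compounds plus 3 SD, computed per campaign excluding outliers beyond control limits, cut at about 13% in these data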
PfG6PD inh: PfG6PD (Plasmodium falciparum) enzyme inhibition; PfGluPho enzyme, NADPH resazurin-diaphorase fluorescence; 350,000 compounds, 0.78% hits; AID 504690; inhibition, % at 20 µM;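 active = inhibition reaching at least a set limit at 20 µM in the primary screen, cut at about 59% in these data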;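 also: 0% = DMSO wells with substrate and 100% = DMSO wells lacking glucose-6-phosphate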
proKLK7 act conf: proKLK7 activation, confirmation | 3,200 compounds, 68% hits | AID 686949 | purified proKLK7, EDANS-DABCYL substrate fluorescence; scaled: vehicle 0, mature enzyme 100 | shares compounds with KLK7 zymogen act | activation, % at 7 µM;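 active = activation, as change over the incubation, above the mean of all tested compounds plus 3 SD, cut at about 13% in these data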
EDANS interfere: fluorescence interference counter-screen for KLK7 activators; shares compounds with KLK7 zymogen act; EDANS-DABCYL substrate fluorescence interference, no enzyme, 4 h; solvent 0%, active enzyme control 100%; activation, % at 7 µM; 3,200 compounds, 80% hits;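 active = activation above the all-compound mean plus 3 SD, ignoring values outside control-based bounds, cut at about 4.8% in these data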;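 also: value is the 4 h activation minus the activation read at time zero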
K7 EDANS ctr: optically interferes with EDANS-DABCYL fluorescence, kallikrein-7 activator counter-screen. shares compounds with KLK7 zymogen act. EDANS-DABCYL peptide fluorescence interference, no enzyme. EC50, µM. 250 compounds, 20% hits;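 active = compounds that raise the fluorescence signal in this interference counterscreen, with EC50 at or below 10 µM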;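 also: intact quenched peptide substrate alone read at 355 nm excitation and 520 nm emission; signal is fluorescence gain from T0 to T4 after four hours at room temperature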
The depositor's hits bear a star.

Screening Cc1ccc(-c2nc3ccccc3nc2-c2ccccc2)cc1 returned Neddyl block inactive, FAS-TE inh 27, KLK7 zymogen act -13 and PfG6PD inh 0.
For CN(C)C=Nc1ccc2nn(-c3ccccc3)nc2c1 the results were FAS-TE inh -7, KLK7 zymogen act 19*, PfG6PD inh -14, proKLK7 act conf 66* and EDANS interfere 69*.
Cc1ccc2nc(CNC(=O)C3CCC(=O)N(Cc4ccccc4F)C3)cn2c1 (stereo unspecified) was read as Neddyl block inactive, FAS-TE inh -5, KLK7 zymogen act 0 and PfG6PD inh 9.
Screening CCC[C@@H](/C=C/C(=O)OC(C)(C)C)Sc1ccccc1OC returned KLK7 zymogen act 0.
`COC(=O)N/N=C/c1ccc(-c2ccc(Cl)cc2Cl)o1` gave Neddyl block inactive, FAS-TE inh 11, KLK7 zymogen act -4 and PfG6PD inh -4.
`CN(C)C(=O)COC(=O)c1cc(Cl)cc(Cl)c1N` gave FAS-TE inh -4, KLK7 zymogen act 25*, PfG6PD inh 1, proKLK7 act conf 24* and EDANS interfere 31*.
For CCNC(=S)NNC(=O)CSc1nc2ccccc2c(=O)n1-c1ccc(Cl)cc1 the results were KLK7 zymogen act 0.
`O=C(c1ccc2c(c1)OCO2)N1CCC2(CC1)Oc1ccc(F)cc1C(=O)C21CC(c2ccc(Cl)cc2)=NO1` (stereo unspecified) gave Neddyl block inactive, FAS-TE inh 31, KLK7 zymogen act 0 and PfG6PD inh 3.
For Nc1ccc(-c2nc3ccccc3[nH]2)cc1 the results were FAS-TE inh -2, KLK7 zymogen act 1 and PfG6PD inh 7.
COc1c2c(cc3c1c(=O)c1ccccc1n3C)OCO2 was read as KLK7 zymogen act 45*, proKLK7 act conf 56* and EDANS interfere 77*.
For Nc1cc(Cl)ccc1C(=O)OCC(=O)NCc1cccs1 the results were Neddyl block active, FAS-TE inh 13, KLK7 zymogen act 2 and PfG6PD inh 8.
Screening O=C(Nc1ccc(-c2nnc3n2CCCCC3)cc1)c1cc2ccccc2o1 returned Neddyl block inactive, FAS-TE inh 1, KLK7 zymogen act 0 and PfG6PD inh 10.
COc1ccc(-c2c(C)oc3c(CN4CCOCC4)c(O)ccc3c2=O)cc1 was read as FAS-TE inh -4, KLK7 zymogen act 67*, PfG6PD inh -21, proKLK7 act conf 24* and EDANS interfere 32*.
`COc1cc2ccccc2cc1C(=O)OCC(=O)N1CCOCC1` gave FAS-TE inh -8, KLK7 zymogen act 15*, PfG6PD inh 0, proKLK7 act conf 22*, EDANS interfere 19* and K7 EDANS ctr >69.
Screening CCN(CC)Cc1c(O)ccc2c(C)c(CC(=O)OC)c(=O)oc12 returned FAS-TE inh -7, KLK7 zymogen act 58*, PfG6PD inh 2, proKLK7 act conf 65* and EDANS interfere 67*.
Screening CC1=CC(=O)C=C(C)C1=NOC(=O)/C=C\c1ccccc1 returned Neddyl block inactive, FAS-TE inh -10, KLK7 zymogen act -1 and PfG6PD inh 35.
`COCCCNC(=O)C[C@H]1C[C@@]2(C(=O)OC)C(=C[C@H](C(C)C)O[C@@H]2C2CC2)N(Cc2ccc(Cl)cc2Cl)C1=O` gave KLK7 zymogen act 1.
`C/C(=N\NC(=O)c1ccccc1F)c1cccc(NC(=O)c2ccccc2)c1` gave Neddyl block inactive, FAS-TE inh -3, KLK7 zymogen act 1 and PfG6PD inh 4.
For COC1OC2COC(c3ccccc3)OC2C(NC(C)=O)C1OC(C)=O (stereo unspecified) the results were Neddyl block inactive, FAS-TE inh -8, KLK7 zymogen act 0 and PfG6PD inh 10.
CCN(CC)C(=O)Cn1cc(C(=O)C(=O)Nc2ccc3c(c2)OCO3)c2ccccc21 was read as Neddyl block inactive, FAS-TE inh 10, KLK7 zymogen act 57*, PfG6PD inh 4, proKLK7 act conf 24* and EDANS interfere 44*.
`CSc1ccc(/C=C/C(=O)OCC(=O)NC(C)C)cc1` gave FAS-TE inh -2, KLK7 zymogen act 22*, PfG6PD inh -7, proKLK7 act conf 17* and EDANS interfere 18*.
Screening COc1ccc2cc(C(=O)C3CCCN(Cc4ccccn4)C3)ccc2c1 (stereo unspecified) returned FAS-TE inh 3, KLK7 zymogen act 39*, PfG6PD inh 28, proKLK7 act conf -6 and EDANS interfere 1.
O=C(Nc1ccccc1F)c1cc2c(s1)-c1ccccc1S(=O)(=O)C2 was read as FAS-TE inh -5, KLK7 zymogen act 89*, PfG6PD inh 6, proKLK7 act conf 60* and EDANS interfere 93*.
`COc1ccc(C(=O)C2(C(=O)Nc3cc(C)cc(C)c3)CC(c3ccccc3C(F)(F)F)=NO2)cc1` (stereo unspecified) gave KLK7 zymogen act -1.
`O=C(COc1ccc2oc(-c3ccco3)cc(=O)c2c1)N1CCCCC1` gave FAS-TE inh -2, KLK7 zymogen act 61*, PfG6PD inh 1, proKLK7 act conf 60* and EDANS interfere 60*.
Screening CCOC(=O)c1[nH]c2cc3c(cc2c1NC(=O)CN1CCN(CCO)CC1)OCO3 returned FAS-TE inh -4, KLK7 zymogen act 49*, PfG6PD inh -25, proKLK7 act conf 26* and EDANS interfere 29*.
`O=C(NC1CCCCN(Cc2cccc(C(F)(F)F)c2)C1=O)c1c(F)cccc1F` (stereo unspecified) gave KLK7 zymogen act 0.
Screening c1coc(-c2nc3nc4ccccc4nc3n2CC2CCCO2)c1 (stereo unspecified) returned FAS-TE inh -5, KLK7 zymogen act 22*, PfG6PD inh 22, proKLK7 act conf 8 and EDANS interfere 13*.
Screening CN(CCOC(=O)c1occ2ccccc12)C1CN(Cc2cn(Cc3ccccc3Cl)nn2)S(=O)(=O)C1 (stereo unspecified) returned KLK7 zymogen act 1.
`COc1ccc(N2C(=O)C3CC(C)=C(C)CC3C2=O)c(OC)c1` (stereo unspecified) gave Neddyl block inactive, FAS-TE inh -3, KLK7 zymogen act 0 and PfG6PD inh -2.
CCCN(CCC)CCNC(=O)CCC(=O)Nc1ccc2nc(N3CCOCC3)cc(C)c2c1 was read as FAS-TE inh -5, KLK7 zymogen act 57*, PfG6PD inh 4, proKLK7 act conf 153* and EDANS interfere 144*.
